# Source: PubChem
# ATXN2 expr inh: ATXN2 expression inhibition | AID 1745845 | HEK-293 ATXN2-luciferase reporter, luminescence, 24 h | 0.72% of 360,000 active | Potency, µM (doses to about 57 µM), for the others: at the top dose activity change, negative = inhibition, usual class: inhibitors; also: % is scaled to controls: 0 for no effect and ±100 for the full control effect; nearly all actives have a fitted effect of over 55% in size
#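 qHTS (up to 57 uM final) was run with 24 h compound exposure of reporter cells at 37 °C. Each well was multiplexed: SteadyGlo luminescence measured ATXN2-luciferase expression after a fluorogenic Gly-Phe-AFC viability readout (25 uM final).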
# HepG2 viability: HepG2 cytotoxicity, counter-screen for TGF-b inhibitors; HepG2 CAGA-GFP viability, ATP luminescence, 18 h; Potency, µM (top dose mostly 46.1 µM), for inactives: top-dose activity change, negative = cytotoxicity, usual class: cytotoxic; 0.76% of 410,000 active
#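 HepG2 CAGA-GFP cells (1000/well, DMEM with 1% FBS) received compound, then TGF-beta at 500 pg/mL final, and were incubated 18 hours at 37 degrees C. Viability was read by CellTiter-Glo luminescence. Media-only wells were set as complete cell-killing and DMSO as no toxicity.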
# DT40 TDP1 no CPT: qHTS for Inhibitors of human tyrosyl-DNA phosphodiesterase 1 (TDP1): qHTS in cells in absence of CPT; 15% of 420,000 active; Potency, µM (doses to about 46.2 µM), for inactives: at the top dose activity change, negative = growth inhibition, usual class: inhibitors; AID 686978, 2013; DT40 Tdp1-/- hTDP1 cells, no CPT, ATP luminescence, 48 h; also: % is scaled to controls: 0 for no effect and ±100 for the full control effect; nearly all actives have a fitted effect of over 55% in size
#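 Luminescent ATP content (CellTiter-Glo) served as the growth readout. Knockout chicken DT40 cells expressing human TDP1 were exposed to compounds without camptothecin for a minimum 48 hr at 37 °C.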
# TGFb SMAD3 inh: TGF-b pathway inhibition; HepG2 CAGA-GFP TGF-b/SMAD3 reporter, GFP fluorescence, 18 h; TGF-beta stimulated, 500 pg/mL final; AID 588855; 1.2% of 410,000 active; Potency, µM (titrated, usually from 46.1 µM), without a hit: at the top dose activity, negative = inhibition, usual class: inhibitors; also: % is scaled to controls: 0 for no effect and ±100 for the full control effect; nearly all actives have a fitted effect of over 65% in size
#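 HEPG2 CAGA-GFP, 1000 cells/well; 2 h settle, 37 C; cpd via pin tool; TGF-b 500 pg/mL final; 18 h, 37 C; GFP imaging ex488/em500-530; %Activity normalised to -TGF-b and +DMSO controls; CRC fit, curve class.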
# ATXN viability: viability counter-screen for ATXN expression inhibitors; Potency, µM (highest dose often 56.7 µM), hits mostly cytotoxic; 0.49% of 400,000 active; S2 cells (HEK-293 line with an ATXN2-luciferase reporter) viability, CellTiter-Fluor protease fluorescence, 24 h; also: nearly all actives have a fitted effect of over 40% in size
# TDP1 cell CPT: growth inhibition of DT40 Tdp1-/-;hTDP1 cells with camptothecin (screen for TDP1 inhibitors); chicken DT40 Tdp1-/-;hTDP1 cells + 20 nM CPT, ATP luminescence, 48 h; Potency, µM (titrated, usually from 46.2 µM), for inactives: at the top dose activity change, negative = growth inhibition, hits mostly inhibitors; 12% of 420,000 active; AID 686979; also: % is scaled to controls: 0 for no effect and ±100 for the full control effect; nearly all actives have a fitted effect of over 55% in size
#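 Cell growth measured by CellTiter-Glo luminescence after a minimum 48 h, 37 C compound exposure with 20 nM CPT in Tdp1-knockout DT40 cells stably expressing hTDP1, seeded 400/well; qHTS titration format.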
# Numbers without * were called inactive; i = inactive; ? = inconclusive; nt = not tested or not shown. Sampled rows, rich in hits. Any-hit rate of the full collection: about 17%. Calls follow the shape of the dose curve; as a rule, active = well fitted curve in the direction sought with a large enough effect; inconclusive = small, poorly fitted or top-dose-only effect, or another doubt; inactive = no such curve, though single readings can be large; an effect the other way counts as inactive or inconclusive. Potency is read from the fitted curve at half-maximal effect.
SMILES,ATXN2 expr inh,HepG2 viability,DT40 TDP1 no CPT,TGFb SMAD3 inh,ATXN viability,TDP1 cell CPT
CCN1C(=O)[C@H]2[C@@H](c3ccc(-c4cc(C(C)=O)cs4)cc3)N3CCC[C@@]3(C(=O)OC)[C@H]2C1=O,-1.0%,2.5%,23.1µM*,7.3%,i,?
Cc1cc(C)nc(NCc2ccc(Cl)cc2)n1,-15.6%,-24.8%,-18.7%,0.8%,i,-1.0%
CN(CC(=O)Nc1ccc(Cl)cc1)C1=NS(=O)(=O)c2ccccc21,-6.1%,18.6%,8.1%,-3.0%,i,0.1%
CCOC(=O)c1ccc(NNC(=O)CC)c([N+](=O)[O-])c1,nt,5.3%,-11.8%,0.2%,i,-6.5%
COc1ccccc1Nc1nc(N)nc(-c2cc3ccccc3o2)n1,48.8%,-37.4%,?,0.0%,i,-28.5%
O=C1NC(=O)C(=Cc2ccc3c(c2)OC(F)(F)O3)S1,50.7%,nt,nt,nt,nt,nt
CC(C)c1ccc(C(=O)Nc2ccc(S(=O)(=O)NC3=NCCCCC3)cc2)cc1,nt,-21.4%,23.1µM*,2.0%,i,16.4µM*
CCCCOC(=O)c1ccc(NC(=O)CSC2=Nc3ccccc3C3CC=NN23)cc1 (centres undefined),-27.7%,-25.2%,?,-14.1%,i,23.1µM*
Cn1c(C(=O)NCc2cccc(F)c2)cc2cc(S(=O)(=O)N3CCCCC3)ccc21,nt,-1.5%,23.1µM*,?,nt,?
O=C(CSc1ncnc2ccccc12)Nc1cc(S(=O)(=O)N2CCCCC2)ccc1Cl,-18.9%,4.2%,25.9µM*,-1.4%,?,?
CC(Sc1nnc(C2CC2)n1C1CC1)C(=O)Nc1ccccc1C#N (centres undefined),6.6%,7.5%,-0.8%,-13.9%,i,3.5%
COc1ccccc1Cc1c(-c2ccc(C#N)cc2)nc2c3ccccc3ccn12,-10.8%,-34.3%,20.6µM*,-29.8%,i,20.6µM*
CCOC(=O)C1(Cc2ccccc2)CCCN(Cc2ccc(OCCO)cc2)C1 (centres undefined),-0.1%,-33.5%,-22.5%,-18.3%,i,?
COCCCn1c(SCC(=O)OC2CCCCC2)nnc1-c1ccco1,9.3%,-16.1%,-17.1%,2.0%,i,-10.7%
CCCNC(=O)c1ccc2nc(-c3ccccc3)c(-c3ccccc3)nc2c1,4.0%,-6.4%,23.1µM*,-4.7%,i,?
CCOc1ccc(-c2nnc(NC(=O)c3ccc(OCC(C)C)c(OC)c3)o2)cc1,-33.4%,-7.3%,6.51µM*,0.0%,?,5.8µM*
CCC(=O)C1=C(c2ccccc2)N(C(=O)CC)n2c(nnc2C2CCCCC2)S1,nt,-16.8%,-2.5%,-0.4%,nt,8.9%
O=C(Nc1ccccc1F)N(CCCN1CCOCC1)Cc1cc2cc3c(cc2[nH]c1=O)OCCO3,-10.7%,-34.0%,16.4µM*,-3.9%,i,16.4µM*
CC(=O)c1cccc(CN2CCC(C(=O)Nc3ccc(Oc4cccnc4)cc3)CC2)c1,-12.6%,3.1%,23.1µM*,-5.4%,i,?
CCOc1ccccc1NC(=O)CCNS(=O)(=O)c1ccc2c(c1)CCN2C(=O)C1CC1,-0.1%,-26.5%,?,-10.3%,i,?
COc1ccc(OCCCCn2c(CO)nc3ccccc32)cc1,-15.6%,-10.1%,?,-4.4%,i,-2.3%
CCc1ccc(CNC(=O)C2CCCN(c3nn4cc(-c5ccc(F)cc5)nc4s3)C2)cc1 (centres undefined),nt,-2.8%,16.4µM*,0.0%,nt,16.4µM*
CNC1[C@H](O)C(O[C@@H]2C(O)C(O[C@H]3O[C@H]([C@@H](C)NC)CC[C@H]3N)[C@@H](N)C[C@H]2N)OC[C@]1(C)O (some centres undefined),-4.9%,nt,nt,nt,nt,nt
